Unmarked numbers belong to inactive results. Calls of active or inactive are those of the source.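 How the source made its calls: active means blocks over 70% of labeled estradiol binding at 10 µM, or over a set limit at 100 nM; inactive means the rest.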

The target in the test is Estrogen receptor beta (Homo sapiens) (UniProt Q92731). The test can be described thus: ERbeta ligand binders by competition, primary screen, cell-based, Cos7 ERbeta-GFP, flow cytometry (AID 1210).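 Further: 0% = DMSO vehicle wells and 100% = complete loss of labeled estradiol signal.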 The note with it: fluorescent estrogen binding, at 10 µM, hits give high values. For orientation: In flow cytometry, cells or beads pass a laser one at a time.
Chain of Estrogen receptor beta (Homo sapiens) (Q92731 whole entry, looked up): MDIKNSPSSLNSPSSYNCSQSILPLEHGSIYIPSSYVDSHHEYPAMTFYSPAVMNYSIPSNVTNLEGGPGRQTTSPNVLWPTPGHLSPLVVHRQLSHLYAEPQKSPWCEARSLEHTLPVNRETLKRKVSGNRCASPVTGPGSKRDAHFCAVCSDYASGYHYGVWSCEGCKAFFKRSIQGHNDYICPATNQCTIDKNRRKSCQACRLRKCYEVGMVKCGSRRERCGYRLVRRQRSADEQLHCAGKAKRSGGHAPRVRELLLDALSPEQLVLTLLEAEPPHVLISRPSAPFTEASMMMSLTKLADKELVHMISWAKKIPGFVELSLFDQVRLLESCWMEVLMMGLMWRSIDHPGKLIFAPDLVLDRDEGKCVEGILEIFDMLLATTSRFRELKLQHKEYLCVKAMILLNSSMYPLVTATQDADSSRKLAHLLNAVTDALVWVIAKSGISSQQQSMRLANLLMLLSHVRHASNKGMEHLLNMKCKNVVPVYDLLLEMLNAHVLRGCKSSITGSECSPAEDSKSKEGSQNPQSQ
Regarding `CCSc1nc2c(cnn2-c2ccc(C)cc2)c(=O)[nH]1`, the inhibition (in general, the share of the control response that was lost under treatment) is 31%.

For the compound `O=C(O)C1Nc2c(O)cc(Cl)c([N+](=O)[O-])c2C2C=CCC12` (stereo not drawn), the inhibition was 31%.

Take `Oc1ccc(C=Nc2ccc(N3CCOCC3)cc2)c(O)c1`: the inhibition was 51%.

Take `CCN(CC)CCCNC(=O)c1nn(-c2ccccc2OC)c(=O)c2ccccc12`: the inhibition was 40%.

In the case of `O=C(Nc1ccc2c(c1)nc1n2CCSC1)c1ccco1`, the inhibition is 57%.

With `CCc1ccc2nc(NC(=O)c3ccc4c(=O)[nH]c(CN5CCOCC5)nc4c3)sc2c1`, the inhibition was 29%.

Turning to `CCOC(=O)C1=C(C)NC(=O)NC1c1ccco1` (stereo not drawn), the inhibition is 11%.

On to `Cc1ccc(-n2nnnc2SCC(=O)Nc2ccc3c(c2)COC3=O)cc1C`, for which the inhibition was 15%.

As to `CSc1ccc(S(=O)(=O)Nc2cccc(F)c2)cc1`, the inhibition was 21% (active).

With `O=c1c2c([nH]c3ccccc13)C(=C1CCCC1)CC2`, the inhibition was 42%.

As to `CC1CCN(S(=O)(=O)c2ccc(NC(=O)Cc3cccs3)cc2)CC1`, the inhibition was 36%.

Regarding `COc1cccc(-c2nnc(NC(=O)Cc3cccs3)s2)c1`, the inhibition was 30%.

For the compound `NC(=O)c1c(NC(=O)c2cc3ccccc3o2)sc2c1CCC2`, the inhibition is 18%.

Take `CCN(CC)c1ccc2c(c1)oc(=O)c1c(Cl)cc(=O)oc12`: the inhibition was 33%.

As for `COc1ccc(CNC(=O)c2cc(-c3cccs3)on2)cc1`, the inhibition is 39%.

For `O=C(O)C1OC(Oc2c(-c3ccc(O)c(O)c3)oc3cc(O)cc(O)c3c2=O)C(O)C(O)C1O` (stereo not drawn), the inhibition is 55%.

Take `COc1ccc(C2CC(c3cccs3)=NN2c2ccc(C=O)cc2)cc1` (stereo not drawn): the inhibition is 42%.

Turning to `O=C(CCCn1c(=S)[nH]c2cc3c(cc2c1=O)OCO3)N1CCN(c2ccc(Cl)cc2)CC1`, the inhibition is 0%.

Regarding `Cc1nnc(Oc2ccccc2F)c2ccccc12`, the inhibition is 47%.

As for `O=C1c2ccccc2C(=O)N1/N=C/c1ccc(O)c(O)c1`, the inhibition was 58%.

With `COc1cccc(NC(=O)CSc2nc3ccccc3c3nc4ccccc4n23)c1`, the inhibition is 31%.

Take `CC(Oc1ccc(Cl)cc1Cl)C(=O)Nc1ccc2oc(-c3ccncc3)nc2c1` (stereo not drawn): the inhibition is 50%.

`COc1ccc(NC(=O)CN(c2ccccc2)S(=O)(=O)N(C)C)cc1OC`: the inhibition was 40%.

Regarding `CCOC(=O)c1c(NC(=O)CSc2nnc(-c3ccccc3)o2)sc(C(C)=O)c1C`, the inhibition is 40%.

Regarding `CCOc1cccc2cc(-c3nnc(NCc4ccco4)s3)c(=O)oc12`, the inhibition is 26%.

Turning to `O=Cc1cn(-c2ccccc2)nc1-c1cc2c(ccc3ccccc32)oc1=O`, the inhibition was 39% (active).

In the case of `Oc1ccc(-c2cn3c(n2)SCC3)cc1`, the inhibition is 64%.

Turning to `COc1ccc2nc3oc(C(=O)N4CCN(c5cccc(C(F)(F)F)c5)CC4)cc3cc2c1`, the inhibition is 24%.

With `Cc1ccc2occ(C3NC(C(=O)O)CS3)c(=O)c2c1` (stereo not drawn), the inhibition was 62%.

As to `Oc1ccc(N=Cc2ccc(O)c(O)c2)cc1`, the inhibition was 34%.

In the case of `C=CCn1c(COc2cccc(C)c2)nnc1SCC(=O)NC(=O)NCc1ccco1`, the inhibition is 31%.

Regarding `Cc1cccn2c(=O)c3cc(C(=O)O)n(C)c3nc12`, the inhibition was 60%.

As to `Cc1ccccc1CSCC(=O)NC(=O)NCc1ccco1`, the inhibition was 27%.

As to `COC(=O)c1ccc2c(=O)n(CCCCCC(=O)NCc3ccc4c(c3)OCO4)c(=O)[nH]c2c1`, the inhibition is 68%.

As to `C/C(N)=C(/C#N)C(=O)CSc1nnc(COc2ccccc2Cl)o1`, the inhibition is 44%.

For `CC(C)(C)c1nnc2sc(SC/C(O)=C(\C#N)c3nc4ccccc4[nH]3)nn2c1=O`, the inhibition is 31%.

`CCc1ccc(Nc2cc(C(=O)NCCCN3CCOCC3)c3ccccc3n2)cc1`: the inhibition was 38%.

For the compound `CCN(c1ccccc1)S(=O)(=O)c1cc(C(=O)O)ccc1C`, the inhibition is 2%.

The record behind these values is PubChem BioAssay AID1210 (NMMLSC, 2008).
